SMILES strings stand for the structures. The source made the active and inactive calls. Unless noted, how the calls were made is not given here.

Assay [1] concerns XIP peptide (Xip251-270) binding. Kind of assay: small-molecule binders of XIP peptide, primary screen, biochemical, small-molecule microarray, fluorescence 635/667 nm, 0.1 µg/mL protein (AID 1182). The following applies: fluorescent protein binding, 635 nm, higher = more signal, called active from +8 up or from −8 down.
For a further assay, the system named is XIP peptide (Xip251-270). Kind of assay: small-molecule binders of XIP peptide, primary screen, biochemical, small-molecule microarray, fluorescence 635/667 nm, 0.5 µg/mL protein (AID 1183). The following applies: small-molecule microarray binding, fluorescence 635 nm; higher = more signal.
Assay [2] is described as follows: Plasmodium falciparum growth inhibition, primary screen, strain 3D7, DAPI fluorescence, 100 nL (AID 1184).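 Further: parasites grown inside human red blood cells in medium with human serum.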 The following applies: P. falciparum 3D7 growth, 3 d, higher = more signal.
The target of assay [3] is Homeobox protein Hox-A13 (Mus musculus) (UniProt Q62424). The assay is described as follows: inhibitors of HoxA13-DNA binding, primary screen, biochemical, fluorescence polarization, labeled oligonucleotide (AID 1185). Conditions: 15 min, higher = more signal, called active from +8 up or from −8 down. A general note: In fluorescence polarisation assays a small probe gives low polarisation when free and higher when bound to something large.
Homeobox protein Hox-A13 (Mus musculus), sequence (Q62424 whole entry, looked up): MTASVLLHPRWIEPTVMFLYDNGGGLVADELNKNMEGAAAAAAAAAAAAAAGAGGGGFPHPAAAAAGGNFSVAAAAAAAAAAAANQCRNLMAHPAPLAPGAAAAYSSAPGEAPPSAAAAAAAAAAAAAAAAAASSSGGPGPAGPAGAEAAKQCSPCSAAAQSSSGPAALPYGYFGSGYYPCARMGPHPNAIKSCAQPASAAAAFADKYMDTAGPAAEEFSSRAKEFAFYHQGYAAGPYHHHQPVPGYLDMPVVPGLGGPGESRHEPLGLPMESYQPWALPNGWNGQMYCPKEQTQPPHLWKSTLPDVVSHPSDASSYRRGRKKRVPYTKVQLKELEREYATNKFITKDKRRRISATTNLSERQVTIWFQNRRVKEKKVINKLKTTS

A short description of assay [4]: inhibitors of hydroxyurea-induced Chk1 phosphorylation, primary screen, imaging, HeLa, phospho-Chk1 antibody, percent positive cells (AID 1186). The following applies: hydroxyurea-induced phospho-Chk1 immunofluorescence imaging, higher = more signal.
A short description of assay [5]: inhibitors of hydroxyurea-induced Chk1 phosphorylation, primary screen, imaging, HeLa, phospho-Chk1 nuclear intensity (AID 1187). Conditions: hydroxyurea-induced phospho-Chk1 immunofluorescence imaging, higher = more signal.

As to `C=CC[C@@]1(C(=O)NCCCOC)N=C(c2ccc(OCCCO)cc2)O[C@@H]1c1ccccc1`, the composite z-score in assay [1] is 1.42 (inactive); in the assay with XIP peptide (Xip251-270), 0.805. For the same molecule, the z-score is -1.95 in assay [2], -4.75 (inactive) in assay [3], -0.339 (inactive) in assay [4] and -0.343 (inactive) in assay [5].

In the case of `COC(=O)[C@@]1(Cc2ccc(OC)cc2)[C@H]2c3cc(C(=O)N4CCCC4)n(CCO)c3C[C@H]2CN1C(=O)c1ccccc1`, the composite z-score in assay [1] is 0.675 (inactive); in the assay on XIP peptide (Xip251-270), 0.643. The z-score in assay [2] is -1.72; in assay [3], -5.06 (inactive); in assay [4], 1.33 (inactive); in assay [5], 0.404 (inactive).

On to `C=CCC(OC(C)=O)[C@@H]1[C@@H](N(Cc2ccc(-c3ccccc3)cc2)C(=O)c2ccc(-c3ccccc3)cc2)c2cc(OCCCO)ccc2N1C(=O)c1ccc2ccccc2c1` (stereo not given in full), for which the composite z-score in assay [1] is -0.29 (inactive); with XIP peptide (Xip251-270), -0.482. The z-score in assay [2] is 0.248; in assay [3] it was -0.68 (inactive); in assay [4], 0.215 (inactive); in assay [5], -0.144 (inactive).

For the molecule `O=C1CS(=O)(=O)C(c2cccc([N+](=O)[O-])c2)N1c1ccccc1` (stereo not given), the composite z-score was 0.784 (inactive) in assay [1] and 0.263 in the assay with XIP peptide (Xip251-270). The z-score is 0.66 in assay [2], 0.011 (inactive) in assay [3], -0.346 (inactive) in assay [4] and -0.291 (inactive) in assay [5].

On to `CC(C)N1C(=O)C[C@@](C(=O)O)(c2ccc([N+](=O)[O-])cc2)[C@H]1c1ccc(CO)cc1`, for which the composite z-score in assay [1] was 1.04 (inactive); in the assay on XIP peptide (Xip251-270), 0.916. The z-score in assay [2] is -0.352; in assay [3], -2.9 (inactive); in assay [4], -0.198 (inactive); in assay [5], -0.0057 (inactive).

Regarding `[N-]=[N+]=Nc1ccccc1C[C@@]1(C(=O)N2CCOCC2)N=C(c2ccc(OCCCO)cc2)O[C@@H]1c1ccccc1`, the composite z-score in assay [1] was 0.111 (inactive); in the assay with XIP peptide (Xip251-270), 0.765. The z-score in assay [2] is -2.32; in assay [3], -5.84 (inactive); in assay [4] it was -1.05 (inactive); in assay [5], -1.34 (inactive).

In the case of `Cc1ccc(NN2C(C(O)c3c(F)cccc3Cl)C=CC3C(=O)N(C4CCCCC4)C(=O)C32)cc1` (stereo not given), the results for the composite z-score (in assay [1]; with XIP peptide (Xip251-270)) were -0.391 (inactive) and 0.696, respectively. The z-score in assay [2] was -0.216; in assay [3], -3.84 (inactive); in assay [4] it was -0.0771 (inactive); in assay [5], -0.369 (inactive).

On to `CCCC=C(CCC)[C@@H](NC(=O)C(C)(C)C)c1ccc(C(=O)OC)cc1`, for which the figures for the composite z-score (in assay [1]; with XIP peptide (Xip251-270)) were 0.158 (inactive) and -0.227, respectively. The z-score is -1.47 in assay [2], -0.168 (inactive) in assay [3], -0.75 (inactive) in assay [4] and -0.977 (inactive) in assay [5].

In the case of `COC(=O)[C@@]1(Cc2ccc(OC)cc2)[C@H]2c3cc(C(=O)N(C)C)n(Cc4ccc(C)o4)c3C[C@H]2CN1C(=O)c1ccccc1`, the composite z-score in assay [1] is 0.223 (inactive); in the assay on XIP peptide (Xip251-270), 0.0805. In addition, the z-score in assay [2] is -0.952; in assay [3], -4.5 (inactive); in assay [4], 0.046 (inactive); in assay [5], 0.304 (inactive).

As to `CCCCCCCCCC(O)C1C=CC2C(=O)N(c3ccccc3)C(=O)C2N1Nc1cc(OC)c(OC)c(OC)c1` (stereo not given), the values for the composite z-score (in assay [1]; in the assay on XIP peptide (Xip251-270)) were -0.26 (inactive) and 0.206, respectively. Moreover, the z-score in assay [2] is -0.412; in assay [3], -2.06 (inactive); in assay [4], 0.297 (inactive); in assay [5], 0.0284 (inactive).

Regarding `COc1ccc(CCNC(=O)[C@@]2(c3ccc([N+](=O)[O-])cc3)CC(=O)N(C3CCCCC3)[C@@H]2c2ccc(CO)cc2)cc1`, the composite z-score in assay [1] is 1.48 (inactive); in the assay with XIP peptide (Xip251-270), 0.662. Besides, the z-score in assay [2] is -0.171; in assay [3], -4.2 (inactive); in assay [4], -0.192 (inactive); in assay [5], 0.0527 (inactive).

As to `COCCOC(=O)N1C(=O)[C@@]2(c3cc(C#CC4(O)CCCCCC4)ccc31)[C@H](C(=O)Nc1nc3ccccc3s1)[C@H]1C(=O)O[C@H](c3ccccc3)[C@H](c3ccccc3)N1[C@@H]2c1ccc(O)cc1`, the composite z-score in assay [1] was 0.479 (inactive); with XIP peptide (Xip251-270), 0.817. Further, the z-score in assay [2] is 0.219; in assay [3], -1.09 (inactive); in assay [4], -0.205 (inactive); in assay [5], 0.0486 (inactive).

Consider `[N-]=[N+]=Nc1ccccc1C[C@@]1(C(=O)NCCN2CCOCC2)N=C(c2ccc(OCCCO)cc2)O[C@@H]1c1ccccc1N=[N+]=[N-]`, for which the composite z-score in assay [1] was 0.361 (inactive); in the assay with XIP peptide (Xip251-270), 0.846. In addition, the z-score was -2.49 in assay [2], -5.26 (inactive) in assay [3], -0.303 (inactive) in assay [4] and -0.523 (inactive) in assay [5].

Turning to `CCCC[C@@H](O)C1=C(COc2ccccc2)C[C@H]2C(=O)N(Cc3ccccc3)C(=O)[C@H]2[C@H]1CO`, the composite z-score is -0.243 (inactive) in assay [1] and 0.374 in the assay with XIP peptide (Xip251-270). For the same molecule, the z-score in assay [2] is 0.131; in assay [3], -7.37 (inactive); in assay [4], -0.782 (inactive); in assay [5] it was -0.513 (inactive).

Turning to `CC(C)[Si]1(C(C)C)OCc2cc(-c3ccc(-c4ccc(Cl)c(Cl)c4)o3)nc(-c3ccccc3)c21`, the composite z-score in assay [1] is -0.325 (inactive); in the assay with XIP peptide (Xip251-270), 0.716. Moreover, the z-score is 0.138 in assay [2], -2.02 (inactive) in assay [3], -0.611 (inactive) in assay [4] and -0.577 (inactive) in assay [5].

Take `CCCCC(=C=CC[C@H](O)c1ccc(OCCO)cc1)CCO`: the composite z-score in assay [1] was 0.0643 (inactive); with XIP peptide (Xip251-270) it was 0.256. Further, the z-score in assay [2] is -1.17; in assay [3], -4.31 (inactive); in assay [4] it was -0.373 (inactive); in assay [5], -0.317 (inactive).

`O=C1O[C@@H](c2ccccc2)[C@@H](c2ccccc2)N2[C@@H](c3ccc(OCCO)cc3)[C@]3(C(=O)Nc4ccc(C#CC5=CCCCC5)cc43)[C@@H](C(=O)NC[C@H](O)c3ccccc3)[C@H]12`: the composite z-score in assay [1] is 0.127 (inactive); in the assay with XIP peptide (Xip251-270) it was 0.693. Moreover, the z-score in assay [2] was -1.35; in assay [3] it was 3.28 (inactive); in assay [4], 0.27 (inactive); in assay [5] it was 0.433 (inactive).

For `O=C(Cc1ccccc1)[C@H]1C2C=CCCC(c3ccccc3)=C2CN1Cc1ccccc1` (stereo not given in full), the composite z-score is 1.11 (inactive) in assay [1] and -0.0929 in the assay with XIP peptide (Xip251-270). For the same molecule, the z-score in assay [2] was 0.979; in assay [3], -2.16 (inactive); in assay [4] it was -0.171 (inactive); in assay [5] it was 0.213 (inactive).

`COC(=O)[C@]1(CCS(=O)(=O)c2ccccc2)N=C(c2ccc(OCCCO)cc2)O[C@@H]1c1ccccc1N=[N+]=[N-]`: the composite z-score was 1.48 (inactive) in assay [1] and 0.836 in the assay with XIP peptide (Xip251-270). For the same molecule, the z-score in assay [2] is -2.36; in assay [3], -3.34 (inactive); in assay [4] it was -0.265 (inactive); in assay [5] it was -0.364 (inactive).

As for `CN(C)CCCCCCNC(=O)[C@@H]1C[C@@H]2C(=O)N3CCC[C@H]3C(=O)N2[C@@H]1c1cccc(OCCO)c1`, the composite z-score in assay [1] is 2.52 (inactive); with XIP peptide (Xip251-270), 0.872. For the same molecule, the z-score was 0.517 in assay [2], -2.94 (inactive) in assay [3], 0.0537 (inactive) in assay [4] and -0.055 (inactive) in assay [5].

With `CCCCCN1CC=CC23O[C@@H]4/C=C\CCCOC(=O)C4[C@H]2C(=O)N(C(C)CO)[C@@H]3C1=O` (stereo not given in full), the composite z-score in assay [1] is 0.221 (inactive); in the assay on XIP peptide (Xip251-270), 0.106. Also, the z-score in assay [2] is 0.266; in assay [3], -3.74 (inactive); in assay [4], -0.107 (inactive); in assay [5], 0.37 (inactive).

Consider `CC(=O)NCCCC[C@@H]1NC(=O)[C@@H]2C[C@H](C(=O)NCCCCCN)[C@H](c3ccc(O)cc3)N2C1=O`, for which the composite z-score in assay [1] was 0.0292 (inactive); in the assay with XIP peptide (Xip251-270) it was 0.891. Further, the z-score was -1.13 in assay [2], -3.21 (inactive) in assay [3], 0.156 (inactive) in assay [4] and 0.317 (inactive) in assay [5].

Regarding `[N-]=[N+]=Nc1ccccc1[C@@H]1OC(c2ccc(OCCCO)cc2)=N[C@]1(Cc1ccccc1)C(=O)N1CCCCC1`, the composite z-score in assay [1] was 3.82 (inactive); with XIP peptide (Xip251-270) it was 0.806. Moreover, the z-score was -2.38 in assay [2], -4.3 (inactive) in assay [3], -0.23 (inactive) in assay [4] and -0.606 (inactive) in assay [5].

On to `CC(C)C(O)C1C=CC2C(=O)N(c3ccccc3)C(=O)C2N1Nc1ccccc1` (stereo not given), for which the figures for the composite z-score (in assay [1]; with XIP peptide (Xip251-270)) were 1.33 (inactive) and 0.852, respectively. Besides, the z-score in assay [2] is -0.752; in assay [3], -4.18 (inactive); in assay [4], 0.436 (inactive); in assay [5] it was 0.581 (inactive).

As to `CCOC(=O)C[C@H]1[C@H](OC(=O)c2ccc(-c3ccccc3)cc2)[C@@H](NC(=O)CC(C)C)c2cc(OCCCO)ccc2N1C(=O)c1ccc2ccccc2n1`, the composite z-score in assay [1] was -0.349 (inactive); with XIP peptide (Xip251-270), 0.381. The z-score was -0.459 in assay [2], -2.19 (inactive) in assay [3], 0.319 (inactive) in assay [4] and 0.571 (inactive) in assay [5].

The values above are taken from PubChem BioAssay.
